Measurements published in PubChem BioAssay AID1159580 (chemical genetic matrix, 2015).
The campaign covered roughly 5,500 compounds. About 2,000 (36%) were called active. Another 18% or so got no clear call; they are omitted. No stated cut-off is given here; in the data, active means normalized growth mostly below about 0.91 (no sharp cut-off); inconclusive means no clear call, values can overlap the other calls; inactive means mostly above about 0.92. This is one part of the list.

Assay: chemical genetic growth profiling, strain panel (AID 1159580);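 further: tested at 20 µM; growth read once vehicle control cultures reached saturation at 30 °C; 1 = growth at the plate median or of vehicle wells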
Details: growth OD
[1] = S. cerevisiae deletion strains, locus YDL101C, strain DUN1, stronger effect = lower value
[2] = S. cerevisiae deletion strains, locus YJL095W, strain BCK1, stronger effect = lower value
[3] = S. cerevisiae deletion strains, locus YOR061W, strain CKA2, stronger effect = lower value

Measured: normalized growth

Cc1oc2c(F)c(F)c(F)c(F)c2c1C(=O)ONC(N)c1ccc(OS(=O)(=O)N(C)C)cc1 (stereo not drawn)
inactive: S. cerevisiae deletion strains, locus YAR019C, strain CDC15, stronger effect = lower value 0.958 | S. cerevisiae deletion strains, locus YBL105C, strain PKC1, stronger effect = lower value 0.963 | S. cerevisiae deletion strains, locus YBR135W, strain CKS1, stronger effect = lower value 0.971 | S. cerevisiae deletion strains, locus YBR136W, strain MEC1, stronger effect = lower value 0.958 | S. cerevisiae deletion strains, locus YBR160W, strain CDC28, stronger effect = lower value 0.976 | S. cerevisiae deletion strains, locus YDL017W, strain CDC7, stronger effect = lower value 0.973 | S. cerevisiae deletion strains, locus YDL028C, strain MPS1, stronger effect = lower value 0.959 | [1] 0.985 | S. cerevisiae deletion strains, locus YDL108W, strain KIN28, stronger effect = lower value 0.978 | S. cerevisiae deletion strains, locus YDL132W, strain cdc53, stronger effect = lower value 0.982 | S. cerevisiae deletion strains, locus YDL214C, strain PRR2, stronger effect = lower value 0.969 | S. cerevisiae deletion strains, locus YDR052C, strain DBF4, stronger effect = lower value 0.971 | S. cerevisiae deletion strains, locus YDR054C, strain cdc34, stronger effect = lower value 0.976 | S. cerevisiae deletion strains, locus YDR226W, strain ADK1, stronger effect = lower value 0.969 | S. cerevisiae deletion strains, locus YDR477W, strain SNF1, stronger effect = lower value 0.946 | S. cerevisiae deletion strains, locus YER123W, strain YCK3, stronger effect = lower value 0.926 | S. cerevisiae deletion strains, locus YER133W, strain GLC7, stronger effect = lower value 0.958 | S. cerevisiae deletion strains, locus YFL009W, strain cdc4, stronger effect = lower value 0.962 | S. cerevisiae deletion strains, locus YFL029C, strain CAK1, stronger effect = lower value 0.958 | S. cerevisiae deletion strains, locus YFR003C, strain YPI1, stronger effect = lower value 0.968 | S. cerevisiae deletion strains, locus YFR019W, strain FAB1, stronger effect = lower value 0.937 | S. cerevisiae deletion strains, locus YFR028C, strain CDC14, stronger effect = lower value 0.963 | S. cerevisiae deletion strains, locus YGR040W, strain KSS1, stronger effect = lower value 0.949 | S. cerevisiae deletion strains, locus YGR052W, strain FMP48, stronger effect = lower value 1.03 | S. cerevisiae deletion strains, locus YGR092W, strain DBF2, stronger effect = lower value 0.989 | S. cerevisiae deletion strains, locus YHR030C, strain SLT2, stronger effect = lower value 0.937 | S. cerevisiae deletion strains, locus YHR079C, strain IRE1, stronger effect = lower value 0.981 | S. cerevisiae deletion strains, locus YHR082C, strain KSP1, stronger effect = lower value 1.02 | S. cerevisiae deletion strains, locus YHR205W, strain SCH9, stronger effect = lower value 0.926 | S. cerevisiae deletion strains, locus YIL147C, strain SLN1, stronger effect = lower value 0.96 | [2] 0.983 | S. cerevisiae deletion strains, locus YJL128C, strain PBS2, stronger effect = lower value 0.972 | S. cerevisiae deletion strains, locus YJL157C, strain FAR1, stronger effect = lower value 0.963 | S. cerevisiae deletion strains, locus YJR016C, strain ILV3, stronger effect = lower value 0.972 | S. cerevisiae deletion strains, locus YJR066W, strain TOR1 (second series), stronger effect = lower value 0.918 | S. cerevisiae deletion strains, locus YJR066W, strain TOR1, stronger effect = lower value 0.985 | S. cerevisiae deletion strains, locus YKL048C, strain ELM1, stronger effect = lower value 0.981 | S. cerevisiae deletion strains, locus YKL067W, strain YNK1, stronger effect = lower value 0.975 | S. cerevisiae deletion strains, locus YKL101W, strain HSL1, stronger effect = lower value 0.966 | S. cerevisiae deletion strains, locus YKL193C, strain SDS22, stronger effect = lower value 0.969 | S. cerevisiae deletion strains, locus YKL203C, strain TOR2, stronger effect = lower value 0.99 | S. cerevisiae deletion strains, locus YLR113W, strain HOG1, stronger effect = lower value 0.966 | S. cerevisiae deletion strains, locus YLR133W, strain CKI1, stronger effect = lower value 0.96 | S. cerevisiae deletion strains, locus YLR403W, strain SFP1, stronger effect = lower value 0.921 | S. cerevisiae deletion strains, locus YML070W, strain DAK1, stronger effect = lower value 0.955 | S. cerevisiae deletion strains, locus YMR001C, strain CDC5, stronger effect = lower value 0.963 | S. cerevisiae deletion strains, locus YMR205C, strain PFK2 (second series), stronger effect = lower value 0.975 | S. cerevisiae deletion strains, locus YMR277W, strain FCP1, stronger effect = lower value 0.964 | S. cerevisiae deletion strains, locus YNL006W, strain LST8, stronger effect = lower value 0.97 | S. cerevisiae deletion strains, locus YNL020C, strain ARK1, stronger effect = lower value 0.982 | S. cerevisiae deletion strains, locus YNL161W, strain CBK1, stronger effect = lower value 0.971 | S. cerevisiae deletion strains, locus YNL183C, strain NPR1, stronger effect = lower value 0.964 | S. cerevisiae deletion strains, locus YNL207W, strain RIO2, stronger effect = lower value 0.967 | S. cerevisiae deletion strains, locus YNL222W, strain SSU72, stronger effect = lower value 0.976 | S. cerevisiae deletion strains, locus YNL307C, strain MCK1 (second series), stronger effect = lower value 0.952 | S. cerevisiae deletion strains, locus YOL078W, strain AVO1, stronger effect = lower value 0.963 | S. cerevisiae deletion strains, locus YOL136C, strain PFK27, stronger effect = lower value 0.952 | [3] 0.951 | S. cerevisiae deletion strains, locus YOR119C, strain RIO1, stronger effect = lower value 0.97 | S. cerevisiae deletion strains, locus YOR231W, strain MKK1, stronger effect = lower value 0.986 | S. cerevisiae deletion strains, locus YOR329C, strain SCD5, stronger effect = lower value 0.972 | S. cerevisiae deletion strains, locus YPL031C, strain PHO85, stronger effect = lower value 0.94 | S. cerevisiae deletion strains, locus YPL153C, strain RAD53, stronger effect = lower value 0.946 | S. cerevisiae deletion strains, locus YPL204W, strain HRR25, stronger effect = lower value 0.963 | S. cerevisiae deletion strains, locus YPL209C, strain IPL1, stronger effect = lower value 0.974 | S. cerevisiae deletion strains, locus YPL256C, strain CLN2, stronger effect = lower value 0.959 | S. cerevisiae deletion strains, locus YPR025C, strain CCL1, stronger effect = lower value 0.968 | S. cerevisiae deletion strains, locus YPR106W, strain ISR1, stronger effect = lower value 0.986 | S. cerevisiae deletion strains, locus YPR111W, strain DBF20, stronger effect = lower value 0.98 | S. cerevisiae deletion strains, strain NNK1, stronger effect = lower value 0.993 | S. cerevisiae deletion strains, strain TSCII, stronger effect = lower value 0.967

CC(C)=CCc1c(O)cc(C)oc1=O
inactive: S. cerevisiae deletion strains, locus YBR021W, strain FUR4, stronger effect = lower value 1.01 | S. cerevisiae deletion strains, locus YBR229C, strain ROT2, stronger effect = lower value 0.99 | S. cerevisiae deletion strains, locus YCL029C, strain bik1, stronger effect = lower value 0.97 | S. cerevisiae deletion strains, locus YDL035C, strain GPR1, stronger effect = lower value 1.11 | S. cerevisiae deletion strains, locus YDL074C, strain BRE1, stronger effect = lower value 1.12 | [1] 0.998 | S. cerevisiae deletion strains, locus YDL185W, strain tfp1, stronger effect = lower value 0.961 | S. cerevisiae deletion strains, locus YDL192W, strain arf1, stronger effect = lower value 1.01 | S. cerevisiae deletion strains, locus YDR101C, strain arx1, stronger effect = lower value 1.01 | S. cerevisiae deletion strains, locus YDR150W, strain NUM1, stronger effect = lower value 1.01 | S. cerevisiae deletion strains, locus YDR162C, strain NBP2, stronger effect = lower value 1.03 | S. cerevisiae deletion strains, locus YDR318W, strain mcm21, stronger effect = lower value 0.986 | S. cerevisiae deletion strains, locus YDR388W, stronger effect = lower value 0.994 | S. cerevisiae deletion strains, locus YDR502C, strain sam2, stronger effect = lower value 0.995 | S. cerevisiae deletion strains, locus YEL061C, strain CIN8, stronger effect = lower value 1.03 | S. cerevisiae deletion strains, locus YER110C, stronger effect = lower value 0.982 | S. cerevisiae deletion strains, locus YER155C, strain BEM2, stronger effect = lower value 0.963 | S. cerevisiae deletion strains, locus YER167W, strain BCK2, stronger effect = lower value 0.991 | S. cerevisiae deletion strains, locus YGL078C, strain dbp3, stronger effect = lower value 0.981 | S. cerevisiae deletion strains, locus YGL086W, strain mad1, stronger effect = lower value 1.01 | S. cerevisiae deletion strains, locus YGL248W, strain PDE1, stronger effect = lower value 1.03 | S. cerevisiae deletion strains, locus YGR135W, strain pre9, stronger effect = lower value 1 | S. cerevisiae deletion strains, locus YGR252W, strain gcn5, stronger effect = lower value 1.03 | S. cerevisiae deletion strains, locus YHR079C, strain IRE1 (second series), stronger effect = lower value 0.962 | S. cerevisiae deletion strains, locus YHR094C, strain hxt1, stronger effect = lower value 0.978 | S. cerevisiae deletion strains, locus YHR129C, strain ARP1, stronger effect = lower value 1.02 | S. cerevisiae deletion strains, locus YHR200W, strain rpn10, stronger effect = lower value 0.975 | S. cerevisiae deletion strains, locus YIL066C, strain RNR3, stronger effect = lower value 1 | S. cerevisiae deletion strains, locus YIL073C, strain SPO22, stronger effect = lower value 1.08 | S. cerevisiae deletion strains, locus YIL125W, strain kgd1, stronger effect = lower value 0.981 | S. cerevisiae deletion strains, locus YIR030C, strain dcg1, stronger effect = lower value 0.991 | [2] 1.04 | S. cerevisiae deletion strains, locus YJL134W, strain LCB3, stronger effect = lower value 0.988 | S. cerevisiae deletion strains, locus YJL168C, strain set2, stronger effect = lower value 0.967 | S. cerevisiae deletion strains, locus YJL187C, strain SWE1 (second series), stronger effect = lower value 1 | S. cerevisiae deletion strains, locus YJR043C, strain POL32, stronger effect = lower value 1.08 | S. cerevisiae deletion strains, locus YKL009W, strain mrt4, stronger effect = lower value 1.01 | S. cerevisiae deletion strains, locus YKL068W, stronger effect = lower value 0.98 | S. cerevisiae deletion strains, locus YKL085W, strain MDH1 (second series), stronger effect = lower value 0.972 | S. cerevisiae deletion strains, locus YKL085W, strain MDH1, stronger effect = lower value 0.972 | S. cerevisiae deletion strains, locus YKL190W, strain CNB1, stronger effect = lower value 1.02 | S. cerevisiae deletion strains, locus YKR001C, strain vps1, stronger effect = lower value 1.03 | S. cerevisiae deletion strains, locus YLR039C, strain RIC1, stronger effect = lower value 1.21 | S. cerevisiae deletion strains, locus YLR058C, strain SHM2, stronger effect = lower value 1.01 | S. cerevisiae deletion strains, locus YLR102C, strain apc9, stronger effect = lower value 0.953 | S. cerevisiae deletion strains, locus YLR262C, strain YPT6, stronger effect = lower value 1.19 | S. cerevisiae deletion strains, locus YLR268W, strain sec22, stronger effect = lower value 0.999 | S. cerevisiae deletion strains, locus YLR330W, strain CHS5, stronger effect = lower value 1.01 | S. cerevisiae deletion strains, locus YLR371W, strain rom2, stronger effect = lower value 0.983 | S. cerevisiae deletion strains, locus YLR418C, strain cdc73, stronger effect = lower value 0.987 | S. cerevisiae deletion strains, locus YML016C, strain PPZ1, stronger effect = lower value 0.982 | S. cerevisiae deletion strains, locus YML032C, strain rad52, stronger effect = lower value 0.994 | S. cerevisiae deletion strains, locus YML124C, strain tub3, stronger effect = lower value 0.973 | S. cerevisiae deletion strains, locus YMR078C, strain ctf18, stronger effect = lower value 0.98 | S. cerevisiae deletion strains, locus YMR223W, strain ubp8, stronger effect = lower value 0.99 | S. cerevisiae deletion strains, locus YMR307W, strain GAS1, stronger effect = lower value 1.13 | S. cerevisiae deletion strains, locus YNL067W, strain RPL9B, stronger effect = lower value 1.02 | S. cerevisiae deletion strains, locus YNL128W, strain TEP1, stronger effect = lower value 1.01 | S. cerevisiae deletion strains, locus YNL233W, strain BNI4, stronger effect = lower value 1.05 | S. cerevisiae deletion strains, locus YNL250W, strain rad50, stronger effect = lower value 0.94 | S. cerevisiae deletion strains, locus YNL271C, strain bni1, stronger effect = lower value 0.986 | S. cerevisiae deletion strains, locus YNL298W, strain CLA4, stronger effect = lower value 0.981 | S. cerevisiae deletion strains, locus YNL307C, strain MCK1, stronger effect = lower value 1 | S. cerevisiae deletion strains, locus YNL322C, strain KRE1, stronger effect = lower value 0.995 | S. cerevisiae deletion strains, locus YNR052C, strain pop2, stronger effect = lower value 0.99 | S. cerevisiae deletion strains, locus YOL006C, strain TOP1, stronger effect = lower value 1.26 | S. cerevisiae deletion strains, locus YOL012C, strain htz1 0.881 | S. cerevisiae deletion strains, locus YOL147C, strain pex11, stronger effect = lower value 0.973 | [3] 0.991 | S. cerevisiae deletion strains, locus YOR069W, strain VPS5, stronger effect = lower value 0.989 | S. cerevisiae deletion strains, locus YOR136W, strain idh2, stronger effect = lower value 0.972 | S. cerevisiae deletion strains, locus YOR144C, strain elg1, stronger effect = lower value 0.964 | S. cerevisiae deletion strains, locus YOR184W, strain ser1, stronger effect = lower value 1.07 | S. cerevisiae deletion strains, locus YOR316C, strain cot1, stronger effect = lower value 0.971 | S. cerevisiae deletion strains, locus YPL055C, strain LGE1, stronger effect = lower value 1.1 | S. cerevisiae deletion strains, locus YPL241C, strain CIN2, stronger effect = lower value 0.997 | S. cerevisiae deletion strains, locus YPR119W, strain clb2, stronger effect = lower value 0.963 | S. cerevisiae deletion strains, locus YPR141C, strain kar3, stronger effect = lower value 0.954 | S. cerevisiae deletion strains, locus YPR163C, strain tif3, stronger effect = lower value 0.995 | S. cerevisiae deletion strains, locus YPR167C, strain met16, stronger effect = lower value 0.995 | S. cerevisiae deletion strains, strain wtn01, stronger effect = lower value 1.01 | S. cerevisiae strains, strain wild type, stronger effect = lower value 1.04
